From PubChem BioAssay (NCI)
This is part of a sample that, as a whole, favours compounds with a hit. Of some 83,000 tested, about 20% had one in any assay.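 Activity criterion: percent growth below 10, measured after cells in 96-well plates were exposed to a single compound concentration for 48 hours.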 Calls of active or inactive are those of the source.

What was measured:
Assay in all cases: NCI-60 one-dose screen, 48 h (100 = growth as untreated, 0 = no growth, -100 = all killed)
Settings in all cases: 10 µM
NCI-H23 lung = tested on: NCI-H23 lung
NCI-H226 lung = tested on: NCI-H226 lung
NCI-H322M lung = tested on: NCI-H322M lung
HOP-62 NSCLC = tested on: HOP-62 NSCLC
NCI-H460 lung = tested on: NCI-H460 lung
HOP-92 NSCLC = tested on: HOP-92 NSCLC
NCI-H522 lung = tested on: NCI-H522 lung
A549/ATCC NSCLC = tested on: A549/ATCC NSCLC
786-0 renal = tested on: 786-0 renal
COLO 205 colon = tested on: COLO 205 colon
DU-145 prostate = tested on: DU-145 prostate
K-562 leukemia = tested on: K-562 leukemia
MALME-3M melanoma = tested on: MALME-3M melanoma
MDA-MB-231 breast = tested on: MDA-MB-231 breast
RXF 393 renal = tested on: RXF 393 renal
SF-268 CNS = tested on: SF-268 CNS
SF-295 CNS = tested on: SF-295 CNS
SF-539 CNS = tested on: SF-539 CNS
UACC-257 melanoma = tested on: UACC-257 melanoma
M14 melanoma = tested on: M14 melanoma

Measured: growth

COc1cc(/C=C/C(=O)c2cc(OC)c(OC)c(OC)c2)ccc1Oc1nc(Nc2ccc(F)cc2)nc(N(C)C)n1
inactive: NCI-H226 lung 17.9% | SF-268 CNS 27.7%
active: NCI-H23 lung -23.7% | NCI-H322M lung 9.59% | HOP-62 NSCLC -44.5% | NCI-H460 lung -23% | HOP-92 NSCLC -42.3% | NCI-H522 lung -82.7% | A549/ATCC NSCLC -48.3% | 786-0 renal -94.1% | COLO 205 colon 7.64% | DU-145 prostate -35.8% | K-562 leukemia 2.36% | MALME-3M melanoma -40.3% | MDA-MB-231 breast -60% | RXF 393 renal -74.9% | SF-295 CNS -55.2% | SF-539 CNS -80.6% | UACC-257 melanoma -30.5% | M14 melanoma -27.5%

CN(C(=O)c1ccc(C(F)(F)F)cc1C(F)(F)F)c1sc2c(c1C#N)CCC(=O)C2
active: NCI-H522 lung -59.7% | K-562 leukemia 6.49% | RXF 393 renal 7.86% | SF-539 CNS -37.6%
inactive: NCI-H23 lung 50% | NCI-H226 lung 102% | NCI-H322M lung 93.6% | HOP-62 NSCLC 92% | NCI-H460 lung 113% | HOP-92 NSCLC 80.6% | A549/ATCC NSCLC 94.4% | 786-0 renal 85.2% | COLO 205 colon 112% | DU-145 prostate 103% | MALME-3M melanoma 99% | MDA-MB-231 breast 71.1% | SF-268 CNS 85% | SF-295 CNS 65.1% | UACC-257 melanoma 99% | M14 melanoma 73.9%

CCCCCCCCCCCCCCCCCCCC(=O)NCCc1c[nH]c2ccc(O)cc12
inactive: NCI-H23 lung 103% | NCI-H226 lung 87.6% | NCI-H322M lung 114% | HOP-62 NSCLC 144% | NCI-H460 lung 101% | HOP-92 NSCLC 148% | A549/ATCC NSCLC 90.8% | 786-0 renal 100% | COLO 205 colon 147% | DU-145 prostate 105% | K-562 leukemia 74.5% | MALME-3M melanoma 120% | MDA-MB-231 breast 78% | RXF 393 renal 115% | SF-268 CNS 91.6% | SF-295 CNS 96.3% | SF-539 CNS 60.8% | UACC-257 melanoma 107% | M14 melanoma 101%
active: NCI-H522 lung -13.2%

N#Cc1c(NC(=O)c2cccc(C(F)(F)F)c2)sc2c1CCC(O)=C2
inactive: NCI-H23 lung 22.3% | NCI-H226 lung 54.7% | NCI-H322M lung 49.2% | HOP-62 NSCLC 55% | NCI-H460 lung 30.3% | HOP-92 NSCLC 11.2% | NCI-H522 lung 11.2% | A549/ATCC NSCLC 35.7% | 786-0 renal 62.1% | COLO 205 colon 90.2% | DU-145 prostate 50.1% | K-562 leukemia 14.5% | MALME-3M melanoma 19.3% | MDA-MB-231 breast 39.6% | RXF 393 renal 50.7% | SF-268 CNS 38.6% | SF-295 CNS 35.3% | SF-539 CNS 48.1% | UACC-257 melanoma 30.1% | M14 melanoma 36.8%
